Tests used:
[1] = target: NR5A2 wild type;histone octamer (Homo sapiens;, UniProt O00482;C0HKE1;Q6ZWY9;P84244;P62806 1-541;2-130;2-126;2-136;2-103, |); assay: SeEN-seq (EMSA of nucleosome library followed by sequencing); 0.8 uM human NR5A2; 20 mM Tris-HCl pH 7.5, 120 mM NaCl, 1 mM MgCl2, 10 uM ZnCl2, 1 mM DTT, 100 ug/ml BSA, room temperature, 30 min; 0.1 uM nucleosome library; high values mean tight binding
[2] = target: mouse Nr5a2 wild type;histone octamer (Mus musculus;, UniProt P45448;C0HKE1;Q6ZWY9;P84244;P62806 1-560;2-130;2-126;2-136;2-103, |); assay: SeEN-seq (EMSA of nucleosome library followed by sequencing); 1.2 uM mouse Nr5a2; 20 mM Tris-HCl pH 7.5, 120 mM NaCl, 1 mM MgCl2, 10 uM ZnCl2, 1 mM DTT, 100 ug/ml BSA, room temperature, 30 min; 0.1 uM nucleosome library; high values mean tight binding

B1: 39 (nucleosome)
DNA 1: ATCCTGGAGAATCCCGGTGCCGAGGCCGCTCAATTGGTCGTTCAAGGCCATAGCACCGCTTAAACGCACGTACGCGCTGTCCCCCGCGTTTTAACCGCCAAGGGGATTACTCCCTAGTCTCCAGGCACGTGTCAGATATATACATCCTGTGAT
DNA 2: ATCACAGGATGTATATATCTGACACGTGCCTGGAGACTAGGGAGTAATCCCCTTGGCGGTTAAAACGCGGGGGACAGCGCGTACGTGCGTTTAAGCGGTGCTATGGCCTTGAACGACCAATTGAGCGGCCTCGGCACCGGGATTCTCCAGGAT
modifications: reconstituted with mouse histones H2A, H2B, H3.3 and H4
With B1 the binding signal [1] was 0.783 log2 enrichment (bound/unbound, relative to Widom 601) and the binding signal [2] was 0.704 log2 enrichment (bound/unbound, relative to Widom 601).

B2: 40 (nucleosome)
DNA 1: ATCCTGGAGAATCCCGGTGCCGAGGCCGCTCAATTGGTCGTATCAAGGCCAAGCACCGCTTAAACGCACGTACGCGCTGTCCCCCGCGTTTTAACCGCCAAGGGGATTACTCCCTAGTCTCCAGGCACGTGTCAGATATATACATCCTGTGAT
DNA 2: ATCACAGGATGTATATATCTGACACGTGCCTGGAGACTAGGGAGTAATCCCCTTGGCGGTTAAAACGCGGGGGACAGCGCGTACGTGCGTTTAAGCGGTGCTTGGCCTTGATACGACCAATTGAGCGGCCTCGGCACCGGGATTCTCCAGGAT
modifications: reconstituted with mouse histones H2A, H2B, H3.3 and H4
In the case of B2, the binding signal [1] is reported as 0.693 log2 enrichment (bound/unbound, relative to Widom 601) and the binding signal [2] is reported as 0.706 log2 enrichment (bound/unbound, relative to Widom 601).

B3: 41 (nucleosome)
DNA 1: ATCCTGGAGAATCCCGGTGCCGAGGCCGCTCAATTGGTCGTAGTCAAGGCCAGCACCGCTTAAACGCACGTACGCGCTGTCCCCCGCGTTTTAACCGCCAAGGGGATTACTCCCTAGTCTCCAGGCACGTGTCAGATATATACATCCTGTGAT
DNA 2: ATCACAGGATGTATATATCTGACACGTGCCTGGAGACTAGGGAGTAATCCCCTTGGCGGTTAAAACGCGGGGGACAGCGCGTACGTGCGTTTAAGCGGTGCTGGCCTTGACTACGACCAATTGAGCGGCCTCGGCACCGGGATTCTCCAGGAT
modifications: reconstituted with mouse histones H2A, H2B, H3.3 and H4
B3 was tested, and the binding signal [1] was 2.28 log2 enrichment (bound/unbound, relative to Widom 601) and the binding signal [2] was 1.87 log2 enrichment (bound/unbound, relative to Widom 601).

B4: 46 (nucleosome)
DNA 1: ATCCTGGAGAATCCCGGTGCCGAGGCCGCTCAATTGGTCGTAGACAGCTCAAGGCCAGCTTAAACGCACGTACGCGCTGTCCCCCGCGTTTTAACCGCCAAGGGGATTACTCCCTAGTCTCCAGGCACGTGTCAGATATATACATCCTGTGAT
DNA 2: ATCACAGGATGTATATATCTGACACGTGCCTGGAGACTAGGGAGTAATCCCCTTGGCGGTTAAAACGCGGGGGACAGCGCGTACGTGCGTTTAAGCTGGCCTTGAGCTGTCTACGACCAATTGAGCGGCCTCGGCACCGGGATTCTCCAGGAT
modifications: reconstituted with mouse histones H2A, H2B, H3.3 and H4
In the case of B4, the binding signal [1] is reported as 0.748 log2 enrichment (bound/unbound, relative to Widom 601) and the binding signal [2] is reported as 0.651 log2 enrichment (bound/unbound, relative to Widom 601).

B5: 44 (nucleosome)
DNA 1: ATCCTGGAGAATCCCGGTGCCGAGGCCGCTCAATTGGTCGTAGACATCAAGGCCACCGCTTAAACGCACGTACGCGCTGTCCCCCGCGTTTTAACCGCCAAGGGGATTACTCCCTAGTCTCCAGGCACGTGTCAGATATATACATCCTGTGAT
DNA 2: ATCACAGGATGTATATATCTGACACGTGCCTGGAGACTAGGGAGTAATCCCCTTGGCGGTTAAAACGCGGGGGACAGCGCGTACGTGCGTTTAAGCGGTGGCCTTGATGTCTACGACCAATTGAGCGGCCTCGGCACCGGGATTCTCCAGGAT
modifications: reconstituted with mouse histones H2A, H2B, H3.3 and H4
B5 was tested, and the binding signal [1] was 2.41 log2 enrichment (bound/unbound, relative to Widom 601) and the binding signal [2] was 1.31 log2 enrichment (bound/unbound, relative to Widom 601).

B6: 45 (nucleosome)
DNA 1: ATCCTGGAGAATCCCGGTGCCGAGGCCGCTCAATTGGTCGTAGACAGTCAAGGCCACGCTTAAACGCACGTACGCGCTGTCCCCCGCGTTTTAACCGCCAAGGGGATTACTCCCTAGTCTCCAGGCACGTGTCAGATATATACATCCTGTGAT
DNA 2: ATCACAGGATGTATATATCTGACACGTGCCTGGAGACTAGGGAGTAATCCCCTTGGCGGTTAAAACGCGGGGGACAGCGCGTACGTGCGTTTAAGCGTGGCCTTGACTGTCTACGACCAATTGAGCGGCCTCGGCACCGGGATTCTCCAGGAT
modifications: reconstituted with mouse histones H2A, H2B, H3.3 and H4
In the case of B6, the binding signal [1] is reported as 0.761 log2 enrichment (bound/unbound, relative to Widom 601) and the binding signal [2] is reported as 0.671 log2 enrichment (bound/unbound, relative to Widom 601).

B7: 48 (nucleosome)
DNA 1: ATCCTGGAGAATCCCGGTGCCGAGGCCGCTCAATTGGTCGTAGACAGCTCTCAAGGCCATTAAACGCACGTACGCGCTGTCCCCCGCGTTTTAACCGCCAAGGGGATTACTCCCTAGTCTCCAGGCACGTGTCAGATATATACATCCTGTGAT
DNA 2: ATCACAGGATGTATATATCTGACACGTGCCTGGAGACTAGGGAGTAATCCCCTTGGCGGTTAAAACGCGGGGGACAGCGCGTACGTGCGTTTAATGGCCTTGAGAGCTGTCTACGACCAATTGAGCGGCCTCGGCACCGGGATTCTCCAGGAT
modifications: reconstituted with mouse histones H2A, H2B, H3.3 and H4
In the case of B7, the binding signal [1] is reported as 0.867 log2 enrichment (bound/unbound, relative to Widom 601) and the binding signal [2] is reported as 0.815 log2 enrichment (bound/unbound, relative to Widom 601).

B8: 49 (nucleosome)
DNA 1: ATCCTGGAGAATCCCGGTGCCGAGGCCGCTCAATTGGTCGTAGACAGCTCTTCAAGGCCATAAACGCACGTACGCGCTGTCCCCCGCGTTTTAACCGCCAAGGGGATTACTCCCTAGTCTCCAGGCACGTGTCAGATATATACATCCTGTGAT
DNA 2: ATCACAGGATGTATATATCTGACACGTGCCTGGAGACTAGGGAGTAATCCCCTTGGCGGTTAAAACGCGGGGGACAGCGCGTACGTGCGTTTATGGCCTTGAAGAGCTGTCTACGACCAATTGAGCGGCCTCGGCACCGGGATTCTCCAGGAT
modifications: reconstituted with mouse histones H2A, H2B, H3.3 and H4
For B8, the binding signal [1] was 1.14 log2 enrichment (bound/unbound, relative to Widom 601) and the binding signal [2] was 1.11 log2 enrichment (bound/unbound, relative to Widom 601).

B9: 51 (nucleosome)
DNA 1: ATCCTGGAGAATCCCGGTGCCGAGGCCGCTCAATTGGTCGTAGACAGCTCTAGTCAAGGCCAAACGCACGTACGCGCTGTCCCCCGCGTTTTAACCGCCAAGGGGATTACTCCCTAGTCTCCAGGCACGTGTCAGATATATACATCCTGTGAT
DNA 2: ATCACAGGATGTATATATCTGACACGTGCCTGGAGACTAGGGAGTAATCCCCTTGGCGGTTAAAACGCGGGGGACAGCGCGTACGTGCGTTTGGCCTTGACTAGAGCTGTCTACGACCAATTGAGCGGCCTCGGCACCGGGATTCTCCAGGAT
modifications: reconstituted with mouse histones H2A, H2B, H3.3 and H4
For B9, the binding signal [1] was 0.595 log2 enrichment (bound/unbound, relative to Widom 601) and the binding signal [2] was 0.567 log2 enrichment (bound/unbound, relative to Widom 601).

B10: 50 (nucleosome)
DNA 1: ATCCTGGAGAATCCCGGTGCCGAGGCCGCTCAATTGGTCGTAGACAGCTCTATCAAGGCCAAAACGCACGTACGCGCTGTCCCCCGCGTTTTAACCGCCAAGGGGATTACTCCCTAGTCTCCAGGCACGTGTCAGATATATACATCCTGTGAT
DNA 2: ATCACAGGATGTATATATCTGACACGTGCCTGGAGACTAGGGAGTAATCCCCTTGGCGGTTAAAACGCGGGGGACAGCGCGTACGTGCGTTTTGGCCTTGATAGAGCTGTCTACGACCAATTGAGCGGCCTCGGCACCGGGATTCTCCAGGAT
modifications: reconstituted with mouse histones H2A, H2B, H3.3 and H4
B10 was tested, and the binding signal [1] was 0.992 log2 enrichment (bound/unbound, relative to Widom 601) and the binding signal [2] was 1.01 log2 enrichment (bound/unbound, relative to Widom 601).

B11: 42 (nucleosome)
DNA 1: ATCCTGGAGAATCCCGGTGCCGAGGCCGCTCAATTGGTCGTAGATCAAGGCCACACCGCTTAAACGCACGTACGCGCTGTCCCCCGCGTTTTAACCGCCAAGGGGATTACTCCCTAGTCTCCAGGCACGTGTCAGATATATACATCCTGTGAT
DNA 2: ATCACAGGATGTATATATCTGACACGTGCCTGGAGACTAGGGAGTAATCCCCTTGGCGGTTAAAACGCGGGGGACAGCGCGTACGTGCGTTTAAGCGGTGTGGCCTTGATCTACGACCAATTGAGCGGCCTCGGCACCGGGATTCTCCAGGAT
modifications: reconstituted with mouse histones H2A, H2B, H3.3 and H4
B11 was tested, and the binding signal [1] was 2.74 log2 enrichment (bound/unbound, relative to Widom 601) and the binding signal [2] was 2.07 log2 enrichment (bound/unbound, relative to Widom 601).

B12: 47 (nucleosome)
DNA 1: ATCCTGGAGAATCCCGGTGCCGAGGCCGCTCAATTGGTCGTAGACAGCTTCAAGGCCACTTAAACGCACGTACGCGCTGTCCCCCGCGTTTTAACCGCCAAGGGGATTACTCCCTAGTCTCCAGGCACGTGTCAGATATATACATCCTGTGAT
DNA 2: ATCACAGGATGTATATATCTGACACGTGCCTGGAGACTAGGGAGTAATCCCCTTGGCGGTTAAAACGCGGGGGACAGCGCGTACGTGCGTTTAAGTGGCCTTGAAGCTGTCTACGACCAATTGAGCGGCCTCGGCACCGGGATTCTCCAGGAT
modifications: reconstituted with mouse histones H2A, H2B, H3.3 and H4
With B12 the binding signal [1] was 1.01 log2 enrichment (bound/unbound, relative to Widom 601) and the binding signal [2] was 1.07 log2 enrichment (bound/unbound, relative to Widom 601).

B13: 43 (nucleosome)
DNA 1: ATCCTGGAGAATCCCGGTGCCGAGGCCGCTCAATTGGTCGTAGACTCAAGGCCAACCGCTTAAACGCACGTACGCGCTGTCCCCCGCGTTTTAACCGCCAAGGGGATTACTCCCTAGTCTCCAGGCACGTGTCAGATATATACATCCTGTGAT
DNA 2: ATCACAGGATGTATATATCTGACACGTGCCTGGAGACTAGGGAGTAATCCCCTTGGCGGTTAAAACGCGGGGGACAGCGCGTACGTGCGTTTAAGCGGTTGGCCTTGAGTCTACGACCAATTGAGCGGCCTCGGCACCGGGATTCTCCAGGAT
modifications: reconstituted with mouse histones H2A, H2B, H3.3 and H4
For B13, the binding signal [1] was 2.58 log2 enrichment (bound/unbound, relative to Widom 601) and the binding signal [2] was 1.55 log2 enrichment (bound/unbound, relative to Widom 601).

B14: 7 (nucleosome)
DNA 1: ATCCTGGAGTCAAGGCCAGCCGAGGCCGCTCAATTGGTCGTAGACAGCTCTAGCACCGCTTAAACGCACGTACGCGCTGTCCCCCGCGTTTTAACCGCCAAGGGGATTACTCCCTAGTCTCCAGGCACGTGTCAGATATATACATCCTGTGAT
DNA 2: ATCACAGGATGTATATATCTGACACGTGCCTGGAGACTAGGGAGTAATCCCCTTGGCGGTTAAAACGCGGGGGACAGCGCGTACGTGCGTTTAAGCGGTGCTAGAGCTGTCTACGACCAATTGAGCGGCCTCGGCTGGCCTTGACTCCAGGAT
modifications: reconstituted with mouse histones H2A, H2B, H3.3 and H4
B14 was tested, and the binding signal [1] was 2.59 log2 enrichment (bound/unbound, relative to Widom 601) and the binding signal [2] was 2.08 log2 enrichment (bound/unbound, relative to Widom 601).

B15: 52 (nucleosome)
DNA 1: ATCCTGGAGAATCCCGGTGCCGAGGCCGCTCAATTGGTCGTAGACAGCTCTAGCTCAAGGCCAACGCACGTACGCGCTGTCCCCCGCGTTTTAACCGCCAAGGGGATTACTCCCTAGTCTCCAGGCACGTGTCAGATATATACATCCTGTGAT
DNA 2: ATCACAGGATGTATATATCTGACACGTGCCTGGAGACTAGGGAGTAATCCCCTTGGCGGTTAAAACGCGGGGGACAGCGCGTACGTGCGTTGGCCTTGAGCTAGAGCTGTCTACGACCAATTGAGCGGCCTCGGCACCGGGATTCTCCAGGAT
modifications: reconstituted with mouse histones H2A, H2B, H3.3 and H4
In the case of B15, the binding signal [1] is reported as 0.917 log2 enrichment (bound/unbound, relative to Widom 601) and the binding signal [2] is reported as 1.16 log2 enrichment (bound/unbound, relative to Widom 601).

Source: PMC11102866, “Nucleosome-bound NR5A2 structure reveals pioneer factor mechanism by DNA minor groove anchor competition”
